Bioassay records deposited in PubChem BioAssay by several laboratories.
Most compounds without a hit are left out; they make up all but 1.6% or so of the library.
PTK2B oligo ant: antagonists of human Pyk2 oligomerization; 0.83% of 99,000 active; Q293 cells, Pyk2 FERM NanoBiT luminescence; active compounds read low; z-score (the deposit names both 25 µM and 10 µM);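 active = Z-score of -3 or lower, scaled per plate to the spread of control and sample wells; inactive = z-score above -3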;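 note: negative z-score means lost luminescence so less FERM oligomerization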
sEH act: increases human soluble epoxide hydrolase activity; purified human sEH enzymatic activity, activator screen; activation, % at 2 µM; 0.04% of 91,000 active; AID 717; in the data active = activation above about 37%
sEH inh: soluble epoxide hydrolase (human) inhibition | recombinant human sEH enzymatic activity assay | 0.34% of 91,000 active | P34913 | inhibition, % at 2 µM; in the data active = inhibition above about 80%
PLK1 inh: PLK1 (human) kinase inhibition | P53350 | recombinant PLK1 kinase, TR-FRET peptide phosphorylation | inhibition, % at 10 µM | 0.53% of 97,000 active | AID 619;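 active = inhibition of 50% or more in the single-concentration screen; inactive = inhibition below 50%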
Plk1 PBD FP: Plk1 (human) PBD binding inhibition; 0.13% of 97,000 active; P53350; Plk1 PBD phosphopeptide binding, fluorescence polarization; inhibition, %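 (tested at about 20 µM)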; in the data active = inhibition above about 34%, passing the limit was not always enough
Numbers stand for hits; - = inactive; . = no result given.

SMILES	PTK2B oligo ant	sEH act	sEH inh	PLK1 inh	Plk1 PBD FP
O=C(NCCc1ccccc1)C1CCN(c2nc3ccccc3o2)CC1	-	-	-	-	-
COc1c2occc2c(OC)c2c(=O)cc(C(F)(F)F)oc12	-	-	-	-	-
Cc1cccc2cc3c(N)c(C(=O)Nc4ccc(N5CCOCC5)cc4)sc3nc12	-3.44	-	-	-	-
C/C(=N\OC(=O)c1ccc(F)cc1)c1nccs1	-	-	-	-	-
Cc1cc(C(=O)N/N=C/c2cccs2)no1	-	.	.	.	.
Cc1nn(-c2ccccc2)c(C)c1/C=N/NC(=O)c1cc(-c2ccccc2)n[nH]1	-3	-	-	-	-
CS(=O)(=O)N(CCc1ccccc1)CC(=O)NCc1ccco1	-	-	-	-	-
Cc1[nH]nc2c1C1(C(=O)N(Cc3ccc(Cl)cc3)c3ccccc31)C(C#N)=C(N)O2 (stereo unspecified)	-	-	-	-	-
N#Cc1nc(-c2cccc(Cl)c2)oc1NCc1cccnc1	-	-	-	-	-
COC(=O)C1C(=O)C2=C(CC1C)NC(C)=C(C(=O)OCc1ccc(OC)cc1)C2c1ccc(C)o1 (stereo unspecified)	-	-	-	-	-
CSc1nnc2c3ccccc3n(CCc3ccccc3)c2n1	-3.3	.	.	.	.
Clc1cccc(Cl)c1Cn1cnc2c(N3CCCCCC3)ncnc21	-3.41	-	-	-	-
CCSc1nn2c(=O)c3ccccc3nc2s1	-	-	-	-	-
O=C(O)c1ccccc1C1=Nc2ccc(O)cc2Oc2cc(O)ccc21	-	-	-	-	50
Cn1c(=O)[nH]c(=O)c2[nH]c(N(Cc3ccccc3)Cc3ccccc3)nc21	-3.22	-	-	-	-
O=C(NC1CCCCC1)NC1CC2CCC(C1)N2Cc1nnnn1Cc1ccc2c(c1)OCO2 (stereo unspecified)	-	-	95	-	-
Cn1c(C(=O)N(Cc2ccccc2)Cc2cccs2)cc2sccc21	-	-	-	-	-
Fc1ccc(Sc2ccccc2CNC2=NCCN2)cc1	-	.	.	.	.
COC(=O)n1c(=O)oc2cc(S(=O)(=O)N3CCOCC3)ccc21	-	.	.	.	.
C=CCNC(=O)c1ccccc1NC(=O)c1ccc(Cl)c(S(=O)(=O)Nc2ccccc2)c1	-3.83	-	-	-	-
COc1ccc(CCN2C(=O)CC(NNC(=O)c3ccc(F)cc3)C2=O)cc1OC (stereo unspecified)	-	.	.	.	.
Cc1ccc(N2CCN(S(=O)(=O)c3ccc(F)c(C)c3)CC2)c(C)c1	-3.2	-	-	-	-
O=C(N[C@@H](Cc1ccccc1)C(=O)NC1CCCCCC1)c1ccco1	-	-	80.3	-	-
CC1CCCC(N2C(=O)NC(NC(=O)c3ccco3)(C(F)(F)F)C2=O)C1C (stereo unspecified)	-	-	-	-	-
CCOC(=O)Nc1ccc2c(c1)N(C(=O)OC)c1ccccc1CC2	-	41	-	-	-
SMILES	PTK2B oligo ant	sEH act	sEH inh	PLK1 inh	Plk1 PBD FP
Cn1c(C(=O)Nc2ccc3c(c2)OCCO3)cc2sccc21	-	-	-	-	-
CC(=O)c1ccc(OCC(O)CN2CCN(Cc3ccccc3)CC2)cc1 (stereo unspecified)	.	.	.	65	-
CC1(CC(=O)O)SC(=O)NC1=O (stereo unspecified)	-	-	-	-	-
COc1ccc(-n2nc(C(=O)NCC(=O)NCc3ccc(F)cc3)c3ccccc3c2=O)c(OC)c1	-	-	-	-	-
CCn1c(SCC(=O)Nc2oc(-c3ccccc3)c(-c3ccccc3)c2C#N)nnc1-c1ccco1	-	-	-	-	-
O=C(NCc1cccs1)C1CCCN(c2nc3ccccc3o2)C1 (stereo unspecified)	-	-	-	-	-
C=CCOC(=O)C1=C(C)NC(SCC)=C(C#N)C1c1ccc(Cl)cc1 (stereo unspecified)	-3.19	-	-	-	-
Cc1onc(-c2c(F)cccc2Cl)c1C(=O)Nc1nnc(-c2ccccc2)s1	-3.1	-	-	-	-
CCCCn1nc(NC(=O)c2cccs2)c2cc3cc(OC)ccc3nc21	-3	-	-	-	-
CCN1CCN(C(c2cccs2)C(C)NC(=O)c2cccnc2)CC1 (stereo unspecified)	-	-	-	-	-
O=C(NC1CCCCC1)C(c1ccc2ncccc2c1)N(Cc1ccc(F)cc1)C(=O)c1cccs1 (stereo unspecified)	-3.87	-	-	-	-
O=C(Nc1cccc2ccccc12)N1CCN(c2ccccc2)CC1	-3.8	-	-	-	-
O=C(CC1Oc2ccccc2NC1=O)NC1CCCC1 (stereo unspecified)	.	.	.	69	-
COc1cccc(N(C(=O)c2cccs2)c2nc3ccccc3s2)c1	-	-	-	-	-
